# Reference: PubChem BioAssay (NCI)
# Compounds without any hit were thinned out: in the full panel of roughly 79,000, 15% have a hit. A number with no mark means an inactive call. Activity calls are given as the source filed them. Cut-off read from the data, not from the text of the source: active = growth inhibition above about 70%; inactive = the rest.
# How the values were obtained:
# [1] = NCI Yeast Anticancer Drug Screen. Data for the mlh1 strain (AID 171);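 note: 0% = growth of vehicle-treated control cultures of the same strain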; conditions: S. cerevisiae mlh1 strain growth inhibition, active compounds read high
# How it was run: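 Measured: yeast growth. Reference: vehicle-treated controls. Organism: strain with a defined alteration affecting DNA damage repair or cell cycle control, treated with compound.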
# [2] = NCI Yeast Anticancer Drug Screen. Data for the sgs1 strain (AID 173);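 note: 0% = growth of vehicle-only control cultures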; conditions: S. cerevisiae sgs1 mutant, active compounds read high
# How it was run: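 Each compound was added to cultures of the altered yeast strain. Growth was recorded, and inhibition was derived by comparison with vehicle controls.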
# [3] = NCI Yeast Anticancer Drug Screen. Data for the mlh1 rad18 strain (AID 175); conditions: S. cerevisiae mlh1 rad18 strain growth inhibition, active compounds read high
# How it was run: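 Genetically defined yeast (DNA repair-deficient) exposed to compounds; growth inhibition determined relative to vehicle.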
# [4] = NCI Yeast Anticancer Drug Screen. Data for the rad18 strain (AID 177); conditions: S. cerevisiae rad18 mutant growth inhibition, active compounds read high
# How it was run: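 Vehicle-treated cultures served as the baseline for scoring compound-induced growth inhibition in DNA-repair-mutant yeast.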
# [5] = NCI Yeast Anticancer Drug Screen. Data for the rad52 strain (AID 147);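 note: 0% = growth of vehicle-treated control cultures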; conditions: S. cerevisiae rad52 mutant growth inhibition, active compounds read high
# How it was run: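 The repair-mutant yeast strain was incubated with compounds, then growth was read and inhibition derived relative to vehicle.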
# [6] = NCI Yeast Anticancer Drug Screen. Data for the wt1 strain (AID 149);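 note: 0% = growth of vehicle-treated wt1 cultures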; conditions: S. cerevisiae wt1 strain (SPY 50644) growth inhibition, active compounds read high
# How it was run: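 Yeast wt1 strain exposed to compounds; growth inhibition measured relative to vehicle-treated controls.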
# [7] = NCI Yeast Anticancer Drug Screen. Data for the rad50EPP+ strain (AID 151);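 note: 0% = growth of vehicle-treated control cultures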; conditions: S. cerevisiae rad50 mutant strain, active compounds read high
# How it was run: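 Vehicle-normalised growth inhibition; rad50EPP+ yeast strain, altered in DNA damage repair, compound-treated.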
# [8] = NCI Yeast Anticancer Drug Screen. Data for the mgt1 strain (AID 153); conditions: S. cerevisiae mgt1 mutant growth inhibition, active compounds read high
# How it was run: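 Vehicle-normalized growth inhibition is determined in mgt1 yeast, a strain selected for a defined alteration in DNA repair or cell cycle control.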
# [9] = NCI Yeast Anticancer Drug Screen. Data for the rad50 strain (AID 155);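 note: 0% = growth of vehicle-only cultures of the same strain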; conditions: S. cerevisiae rad50 strain growth inhibition, active compounds read high
# How it was run: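 Yeast carrying a defined DNA repair defect were exposed to test compounds, and growth was compared with vehicle-treated controls to give percent inhibition.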
# [10] = NCI Yeast Anticancer Drug Screen. Data for the mec2-1 strain (AID 157); conditions: S. cerevisiae mec2-1 strain, active compounds read high
# How it was run: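 Mutant yeast (mec2-1) grown with compound; growth inhibition relative to vehicle control reported.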
# [11] = NCI Yeast Anticancer Drug Screen. Data for the sgs1 mgt1 strain (AID 161);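 note: 0% = growth of cultures given vehicle only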; conditions: S. cerevisiae sgs1 mgt1 strain, active compounds read high
# How it was run: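 Yeast cells carrying a defined DNA-repair defect were exposed to test compounds. Growth inhibition was measured relative to vehicle-treated controls.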
# [12] = NCI Yeast Anticancer Drug Screen. Data for the CLN2oe strain (AID 163);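 note: 0% = growth of vehicle-only control cultures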; conditions: S. cerevisiae CLN2oe strain, active compounds read high
# How it was run: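 Compounds are applied to yeast harbouring a defined cell-cycle control change; reduced growth compared with vehicle-treated controls gives the value.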
# [13] = NCI Yeast Anticancer Drug Screen. Data for the cln2 rad14 strain (AID 165);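 note: 0% = growth equal to vehicle treated cultures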; conditions: S. cerevisiae cln2 rad14 strain, active compounds read high
# How it was run: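 Readout is yeast growth inhibition versus vehicle-treated controls, using a strain with cln2 and rad14 alterations exposed to compound.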
# [14] = NCI Yeast Anticancer Drug Screen. Data for the bub3 strain (AID 167); conditions: S. cerevisiae bub3 mutant strain, active compounds read high
# How it was run: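 Compounds were applied to a genetically altered yeast strain carrying a cell-cycle control defect. Growth inhibition was scored against vehicle-treated controls.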
# [15] = NCI Yeast Anticancer Drug Screen. Data for the wt2 strain (AID 169);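 note: 0% = growth of vehicle-treated yeast cultures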; conditions: S. cerevisiae wt2 strain growth inhibition, active compounds read high
# How it was run: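 Against vehicle-treated controls, the growth of yeast exposed to each compound was compared, and the inhibition was recorded.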
# [16] = at 5.0 µM (retest, dose inferred, filed as 0.5)
# [17] = at 50.0 µM (retest, dose inferred, filed as 5.0)
smiles,measurement,setting,value
O=C1c2ccccc2C(=O)c2c(NC3CCCCC3)ccc(Nc3ccc(S(=O)(=O)O)cc3)c21,growth inhibition,[1]; at 1.2 µM,-2%
same,growth inhibition,[1]; at 3.7 µM,-3%
same,growth inhibition,[1]; at 11.0 µM,5%
same,growth inhibition,[1]; at 33.0 µM,50%
same,growth inhibition,[1]; at 100.0 µM,71% (active)
same,growth inhibition,[2]; at 1.2 µM,-1%
same,growth inhibition,[2]; at 3.7 µM,-2%
same,growth inhibition,[2]; at 11.0 µM,23%
same,growth inhibition,[2]; at 33.0 µM,79% (active)
same,growth inhibition,[2]; at 100.0 µM,72% (active)
same,growth inhibition,[3]; [16],5%
same,growth inhibition,[3]; [17],72% (active)
same,growth inhibition,[3]; at 50.0 µM,82.9% (active)
same,growth inhibition,[4]; at 1.2 µM,-2%
same,growth inhibition,[4]; at 3.7 µM,-13%
same,growth inhibition,[4]; at 11.0 µM,-1%
same,growth inhibition,[4]; at 33.0 µM,40%
same,growth inhibition,[4]; at 100.0 µM,46%
Cc1c(C(=O)C(=O)c2ccccc2)c(C)c(C(=O)C(=O)c2ccccc2)c(C)c1C(=O)C(=O)c1ccccc1,growth inhibition,[5]; at 1.2 µM,-4%
same,growth inhibition,[5]; at 3.7 µM,-5%
same,growth inhibition,[5]; at 11.0 µM,-7%
same,growth inhibition,[5]; at 33.0 µM,-17%
same,growth inhibition,[5]; at 100.0 µM,-14%
same,growth inhibition,[6]; at 1.2 µM,0%
same,growth inhibition,[6]; at 3.7 µM,1%
same,growth inhibition,[6]; at 11.0 µM,-1%
same,growth inhibition,[6]; at 33.0 µM,-4%
same,growth inhibition,[6]; at 100.0 µM,-5%
same,growth inhibition,[7]; at 1.2 µM,0%
same,growth inhibition,[7]; at 3.7 µM,-1%
same,growth inhibition,[7]; at 11.0 µM,-3%
same,growth inhibition,[7]; at 33.0 µM,-5%
same,growth inhibition,[7]; at 100.0 µM,-17%
same,growth inhibition,[8]; at 1.2 µM,-2%
same,growth inhibition,[8]; at 3.7 µM,-2%
same,growth inhibition,[8]; at 11.0 µM,-5%
same,growth inhibition,[8]; at 33.0 µM,-21%
same,growth inhibition,[8]; at 100.0 µM,-9%
same,growth inhibition,[9]; at 1.2 µM,-11%
same,growth inhibition,[9]; at 3.7 µM,-21%
same,growth inhibition,[9]; [16],11%
same,growth inhibition,[9]; at 11.0 µM,-29%
same,growth inhibition,[9]; at 33.0 µM,-12%
same,growth inhibition,[9]; [17],86% (active)
same,growth inhibition,[9]; at 50.0 µM,54.1%
same,growth inhibition,[9]; at 100.0 µM,-19%
same,growth inhibition,[10]; at 1.2 µM,-2%
same,growth inhibition,[10]; at 3.7 µM,1%
same,growth inhibition,[10]; [16],18%
same,growth inhibition,[10]; at 11.0 µM,-1%
same,growth inhibition,[10]; at 33.0 µM,-3%
same,growth inhibition,[10]; [17],90% (active)
same,growth inhibition,[10]; at 50.0 µM,61.4%
same,growth inhibition,[10]; at 100.0 µM,-11%
same,growth inhibition,[11]; [16],-5%
same,growth inhibition,[11]; [17],86% (active)
same,growth inhibition,[11]; at 50.0 µM,75.7% (active)
same,growth inhibition,[12]; at 1.2 µM,1%
same,growth inhibition,[12]; at 3.7 µM,-5%
same,growth inhibition,[12]; at 11.0 µM,-5%
same,growth inhibition,[12]; at 33.0 µM,-10%
same,growth inhibition,[12]; at 100.0 µM,-13%
same,growth inhibition,[13]; [16],94% (active)
same,growth inhibition,[13]; [17],84% (active)
same,growth inhibition,[13]; at 50.0 µM,63.1%
same,growth inhibition,[14]; at 1.2 µM,-2%
same,growth inhibition,[14]; at 3.7 µM,0%
same,growth inhibition,[14]; [16],97% (active)
same,growth inhibition,[14]; at 11.0 µM,-2%
same,growth inhibition,[14]; at 33.0 µM,-8%
same,growth inhibition,[14]; [17],91% (active)
same,growth inhibition,[14]; at 50.0 µM,56.4%
same,growth inhibition,[14]; at 100.0 µM,-16%
same,growth inhibition,[15]; at 1.2 µM,-3%
same,growth inhibition,[15]; at 3.7 µM,-1%
same,growth inhibition,[15]; at 11.0 µM,-4%
same,growth inhibition,[15]; at 33.0 µM,-6%
same,growth inhibition,[15]; at 100.0 µM,-10%
same,growth inhibition,[1]; at 1.2 µM,1%
same,growth inhibition,[1]; at 3.7 µM,1%
same,growth inhibition,[1]; at 11.0 µM,1%
same,growth inhibition,[1]; at 33.0 µM,-3%
same,growth inhibition,[1]; at 100.0 µM,-8%
same,growth inhibition,[2]; at 1.2 µM,0%
same,growth inhibition,[2]; at 3.7 µM,0%
same,growth inhibition,[2]; at 11.0 µM,-4%
same,growth inhibition,[2]; at 33.0 µM,-5%
same,growth inhibition,[2]; at 100.0 µM,-13%
same,growth inhibition,[3]; [16],9%
same,growth inhibition,[3]; [17],87% (active)
same,growth inhibition,[3]; at 50.0 µM,72.5% (active)
same,growth inhibition,[4]; at 1.2 µM,-3%
same,growth inhibition,[4]; at 3.7 µM,-4%
same,growth inhibition,[4]; at 11.0 µM,-6%
same,growth inhibition,[4]; at 33.0 µM,-13%
same,growth inhibition,[4]; at 100.0 µM,-20%
CCC/C(Cl)=N\OC(=O)Nc1cccc(C(F)(F)F)c1,growth inhibition,[5]; at 1.2 µM,9%
same,growth inhibition,[5]; at 3.7 µM,10%
same,growth inhibition,[5]; at 11.0 µM,10%
same,growth inhibition,[5]; at 33.0 µM,19%
same,growth inhibition,[5]; at 100.0 µM,21%
same,growth inhibition,[6]; at 1.2 µM,1%
same,growth inhibition,[6]; at 3.7 µM,2%
same,growth inhibition,[6]; at 11.0 µM,0%
same,growth inhibition,[6]; at 33.0 µM,2%
same,growth inhibition,[6]; at 100.0 µM,5%
same,growth inhibition,[7]; at 1.2 µM,27%
same,growth inhibition,[7]; at 3.7 µM,32%
same,growth inhibition,[7]; at 11.0 µM,36%
same,growth inhibition,[7]; at 33.0 µM,35%
same,growth inhibition,[7]; at 100.0 µM,25%
same,growth inhibition,[8]; at 1.2 µM,7%
same,growth inhibition,[8]; at 3.7 µM,37%
same,growth inhibition,[8]; at 11.0 µM,68%
same,growth inhibition,[8]; at 33.0 µM,78% (active)
same,growth inhibition,[8]; at 100.0 µM,66%
same,growth inhibition,[9]; at 1.2 µM,12%
same,growth inhibition,[9]; at 3.7 µM,14%
same,growth inhibition,[9]; [16],-15%
same,growth inhibition,[9]; at 11.0 µM,13%
same,growth inhibition,[9]; at 33.0 µM,25%
same,growth inhibition,[9]; [17],99% (active)
same,growth inhibition,[9]; at 50.0 µM,87.1% (active)
same,growth inhibition,[9]; at 100.0 µM,26%
same,growth inhibition,[10]; at 1.2 µM,15%
same,growth inhibition,[10]; at 3.7 µM,18%
same,growth inhibition,[10]; [16],16%
same,growth inhibition,[10]; at 11.0 µM,19%
same,growth inhibition,[10]; at 33.0 µM,20%
same,growth inhibition,[10]; [17],98% (active)
same,growth inhibition,[10]; at 50.0 µM,91.8% (active)
same,growth inhibition,[10]; at 100.0 µM,23%
same,growth inhibition,[11]; [16],6%
same,growth inhibition,[11]; [17],99% (active)
same,growth inhibition,[11]; at 50.0 µM,85.8% (active)
same,growth inhibition,[12]; at 1.2 µM,15%
same,growth inhibition,[12]; at 3.7 µM,5%
same,growth inhibition,[12]; at 11.0 µM,4%
same,growth inhibition,[12]; at 33.0 µM,6%
same,growth inhibition,[12]; at 100.0 µM,18%
same,growth inhibition,[13]; [16],56%
same,growth inhibition,[13]; [17],98% (active)
same,growth inhibition,[13]; at 50.0 µM,89.7% (active)
same,growth inhibition,[14]; at 1.2 µM,34%
same,growth inhibition,[14]; at 3.7 µM,44%
same,growth inhibition,[14]; [16],9%
same,growth inhibition,[14]; at 11.0 µM,51%
same,growth inhibition,[14]; at 33.0 µM,47%
same,growth inhibition,[14]; [17],98% (active)
same,growth inhibition,[14]; at 50.0 µM,87.7% (active)
same,growth inhibition,[14]; at 100.0 µM,46%
same,growth inhibition,[15]; at 1.2 µM,21%
same,growth inhibition,[15]; at 3.7 µM,38%
same,growth inhibition,[15]; at 11.0 µM,61%
same,growth inhibition,[15]; at 33.0 µM,83% (active)
same,growth inhibition,[15]; at 100.0 µM,77% (active)
same,growth inhibition,[1]; at 1.2 µM,3%
same,growth inhibition,[1]; at 3.7 µM,7%
same,growth inhibition,[1]; at 11.0 µM,16%
same,growth inhibition,[1]; at 33.0 µM,18%
same,growth inhibition,[1]; at 100.0 µM,17%
same,growth inhibition,[2]; at 1.2 µM,50%
same,growth inhibition,[2]; at 3.7 µM,62%
same,growth inhibition,[2]; at 11.0 µM,81% (active)
same,growth inhibition,[2]; at 33.0 µM,90% (active)
same,growth inhibition,[2]; at 100.0 µM,88% (active)
same,growth inhibition,[3]; [16],-10%
same,growth inhibition,[3]; [17],99% (active)
same,growth inhibition,[3]; at 50.0 µM,83.7% (active)
same,growth inhibition,[4]; at 1.2 µM,-7%
same,growth inhibition,[4]; at 3.7 µM,-8%
same,growth inhibition,[4]; at 11.0 µM,-7%
same,growth inhibition,[4]; at 33.0 µM,-16%
same,growth inhibition,[4]; at 100.0 µM,2%
